Reference: PubChem BioAssay (EPA / NIEHS)
Activity calls are given as the source filed them. Rule for the calls: active = hit-call score of the fitted dose curve at least 0.9, where 1 is the maximum; inactive = score below 0.9.

Test: APR_HepG2_p53Act_72hr: Apredica 72-hour HepG2 Assay for p53 Activation (AID 2282923);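 note: average cellular p53 protein immunofluorescence intensity in HepG2 cells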
Details: high-content imaging, actives raise or lower the signal
Procedure, shortened: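 Imaging-based endpoint: after 72 hr compound exposure (up to 200 uM, 0.5% DMSO), fixed and permeabilized monolayers were labelled with anti-p53 antibody and imaged; signal change in either direction was fitted relative to DMSO controls.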

Question: With `C[C@]12CCC(=O)C=C1CC[C@@H]1[C@@H]2CC[C@]2(C)C(=O)CC[C@@H]12` as the compound, how does the outcome read?
Answer: The outcome was “inactive”.

Question: Which outcome does the source give for `O=S(=O)(O)C(F)(F)C(F)(F)C(F)(F)C(F)(F)C(F)(F)C(F)(F)F` here?
Answer: The outcome was “inactive”.

Question: For `CCOP(=S)(OCC)SCSC(C)(C)C`, which outcome is on record?
Answer: The outcome was “inactive”.

Question: For `O=C(NC(=O)c1cc(F)c(F)cc1Cl)Nc1cc(F)ccc1N1CCC(C(=O)O)CC1`, which outcome is on record?
Answer: The outcome was “inactive”.

Question: For `CC(c1ccc(O)cc1)(c1ccc(O)cc1)c1ccc(O)cc1`, which AC50 is on record?
Answer: The AC50 was 110 µM (active).

Question: For `ClC1=C(Cl)[C@]2(Cl)[C@@H]3[C@@H](Cl)[C@H]4O[C@H]4[C@@H]3C1(Cl)C2(Cl)Cl`, which AC50 is on record?
Answer: Its AC50 is 54.5 µM (active).

Question: With `Cc1ccccc1[N+](=O)[O-]` as the compound, how does the outcome read?
Answer: The outcome was “inactive”.

Question: Which outcome does the source give for `ClC1=C(Cl)[C@]2(Cl)[C@@H]3[C@H]4C[C@H]([C@@H]5O[C@H]45)[C@@H]3[C@@]1(Cl)C2(Cl)Cl` here?
Answer: Its outcome is “inactive”.

Question: For `Oc1c(Cl)c(Cl)c(Cl)c(Cl)c1Cl`, which outcome is on record?
Answer: Its outcome is “inactive”.

Question: For `CCCCCCCCCc1ccc(O)cc1`, which outcome is on record?
Answer: Its outcome is “inactive”.

Question: Which outcome does the source give for `O=S(=O)(O)C(F)(F)C(F)(F)C(F)(F)C(F)(F)F` here?
Answer: Its outcome is “inactive”.

Question: With `Cc1cc(-c2ccc(N)c(C)c2)ccc1N` as the compound, how does the outcome read?
Answer: The outcome was “inactive”.

Question: For `CC#Cc1cc(C)nc(Nc2ccccc2)n1`, which AC50 is on record?
Answer: The AC50 was 103 µM (active).

Question: Which AC50 does the source give for `O=C(O)C(F)(F)C(F)(F)C(F)(F)C(F)(F)C(F)(F)C(F)(F)C(F)(F)C(F)(F)F` here?
Answer: Its AC50 is 106 µM (active).

Question: For `O=C(O)C(F)(F)C(F)(F)C(F)(F)C(F)(F)C(F)(F)C(F)(F)C(F)(F)C(F)(F)C(F)(F)F`, which AC50 is on record?
Answer: The AC50 was 113 µM (active).

Question: With `CCCCCCCCCC[N+](C)(C)CCCCCCCCCC` as the compound, how does the AC50 read?
Answer: Its AC50 is 3.25 µM (active).

Question: Which AC50 does the source give for `CCC(=O)O[C@H]1CC[C@H]2[C@@H]3CCC4=CC(=O)CC[C@]4(C)[C@H]3CC[C@]12C` here?
Answer: The AC50 was 89.9 µM (active).

Question: With `COc1ccc(O)c(C(C)(C)C)c1` as the compound, how does the outcome read?
Answer: The outcome was “inactive”.

Question: For `CC1=C2C[C@H]3[C@@H](CC=C4C[C@@H](O)CC[C@@]43C)[C@@H]2CC[C@]12O[C@@H]1C[C@H](C)CN[C@H]1[C@H]2C`, which outcome is on record?
Answer: The outcome was “inactive”.

Question: For `O=C(N[C@H]1CN2CCC1CC2)c1cc2ccoc2cn1`, which outcome is on record?
Answer: Its outcome is “inactive”.

Question: For `NS(=O)(=O)C(F)(F)C(F)(F)C(F)(F)C(F)(F)C(F)(F)C(F)(F)C(F)(F)C(F)(F)F`, which AC50 is on record?
Answer: Its AC50 is 61.7 µM (active).

Question: For `Oc1ccc(C(c2ccc(O)cc2)(C(F)(F)F)C(F)(F)F)cc1`, which outcome is on record?
Answer: The outcome was “inactive”.

Question: With `ClC(Cl)=C(c1ccc(Cl)cc1)c1ccc(Cl)cc1` as the compound, how does the outcome read?
Answer: The outcome was “inactive”.

Question: For `C[C@]12CCC(=O)C=C1CC[C@@H]1[C@@H]2CC[C@@]2(C)[C@H]1CC[C@]2(C)O`, which outcome is on record?
Answer: Its outcome is “inactive”.

Question: For `CCCN(CCC)N=O`, which outcome is on record?
Answer: The outcome was “inactive”.

Question: Which outcome does the source give for `CC(C)(c1ccccc1)c1ccc(O)cc1` here?
Answer: The outcome was “inactive”.

Question: With `Cc1cc2c3c(c1)C(c1ccccc1)=N[C@@H](NC(=O)c1ccncc1)C(=O)N3CC2` as the compound, how does the outcome read?
Answer: Its outcome is “inactive”.

Question: With `CC(C)(O)C(=O)Nc1ccc([N+](=O)[O-])c(C(F)(F)F)c1` as the compound, how does the outcome read?
Answer: The outcome was “inactive”.

Question: For `CCCCCCOC(=O)c1ccccc1C(=O)OCCCCCC`, which outcome is on record?
Answer: Its outcome is “inactive”.

Question: For `N#Cc1ccc(N(CC(N)=O)CC(F)(F)F)cc1C(F)(F)F`, which outcome is on record?
Answer: The outcome was “inactive”.

Question: For `Clc1ccc(Cl)cc1`, which outcome is on record?
Answer: The outcome was “inactive”.

Question: With `Clc1ccc(C(c2ccccc2Cl)C(Cl)(Cl)Cl)cc1` (stereo unspecified) as the compound, how does the outcome read?
Answer: Its outcome is “inactive”.

Question: For `c1cc2ccc3cccc4ccc(c1)c2c34`, which outcome is on record?
Answer: The outcome was “inactive”.

Test: APR_HepG2_MitoMass_72hr: Apredica 72-hour HepG2 Assay for Mitochondrial Mass (AID 2282924);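 note: MitoTracker Red CMXRos stain intensity per cell imaged as mitochondrial mass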
Details: high-content imaging, actives raise or lower the signal
Procedure, shortened: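 Read-out: MitoTracker Red fluorescence intensity from automated imaging (20x, six fields per well) in human HepG2 liver cells. Dosing ran 72 hr, 0.39–200 uM, 0.5% DMSO; bidirectional curve fitting versus DMSO baseline.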

Question: For `C[C@]12CCC(=O)C=C1CC[C@@H]1[C@@H]2CC[C@]2(C)C(=O)CC[C@@H]12`, which outcome is on record?
Answer: Its outcome is “inactive”.

Question: With `O=S(=O)(O)C(F)(F)C(F)(F)C(F)(F)C(F)(F)C(F)(F)C(F)(F)F` as the compound, how does the outcome read?
Answer: Its outcome is “inactive”.

Question: With `CCOP(=S)(OCC)SCSC(C)(C)C` as the compound, how does the outcome read?
Answer: The outcome was “inactive”.

Question: For `O=C(NC(=O)c1cc(F)c(F)cc1Cl)Nc1cc(F)ccc1N1CCC(C(=O)O)CC1`, which outcome is on record?
Answer: The outcome was “inactive”.

Question: For `CC(c1ccc(O)cc1)(c1ccc(O)cc1)c1ccc(O)cc1`, which AC50 is on record?
Answer: The AC50 was 170 µM (active).

Question: For `ClC1=C(Cl)[C@]2(Cl)[C@@H]3[C@@H](Cl)[C@H]4O[C@H]4[C@@H]3C1(Cl)C2(Cl)Cl`, which outcome is on record?
Answer: The outcome was “inactive”.

Question: With `Cc1ccccc1[N+](=O)[O-]` as the compound, how does the outcome read?
Answer: Its outcome is “inactive”.

Question: With `ClC1=C(Cl)[C@]2(Cl)[C@@H]3[C@H]4C[C@H]([C@@H]5O[C@H]45)[C@@H]3[C@@]1(Cl)C2(Cl)Cl` as the compound, how does the outcome read?
Answer: The outcome was “inactive”.

Question: For `Oc1c(Cl)c(Cl)c(Cl)c(Cl)c1Cl`, which outcome is on record?
Answer: The outcome was “inactive”.

Question: Which outcome does the source give for `CCCCCCCCCc1ccc(O)cc1` here?
Answer: Its outcome is “inactive”.

Question: Which outcome does the source give for `O=S(=O)(O)C(F)(F)C(F)(F)C(F)(F)C(F)(F)F` here?
Answer: The outcome was “inactive”.

Question: Which outcome does the source give for `Cc1cc(-c2ccc(N)c(C)c2)ccc1N` here?
Answer: Its outcome is “inactive”.

Question: For `CC#Cc1cc(C)nc(Nc2ccccc2)n1`, which outcome is on record?
Answer: Its outcome is “inactive”.

Question: For `O=C(O)C(F)(F)C(F)(F)C(F)(F)C(F)(F)C(F)(F)C(F)(F)C(F)(F)C(F)(F)F`, which outcome is on record?
Answer: The outcome was “inactive”.

Question: With `O=C(O)C(F)(F)C(F)(F)C(F)(F)C(F)(F)C(F)(F)C(F)(F)C(F)(F)C(F)(F)C(F)(F)F` as the compound, how does the AC50 read?
Answer: Its AC50 is 111 µM (active).

Question: Which AC50 does the source give for `CCCCCCCCCC[N+](C)(C)CCCCCCCCCC` here?
Answer: Its AC50 is 3.13 µM (active).

Question: With `CCC(=O)O[C@H]1CC[C@H]2[C@@H]3CCC4=CC(=O)CC[C@]4(C)[C@H]3CC[C@]12C` as the compound, how does the AC50 read?
Answer: The AC50 was 92.1 µM (active).

Question: Which outcome does the source give for `COc1ccc(O)c(C(C)(C)C)c1` here?
Answer: The outcome was “inactive”.

Question: Which AC50 does the source give for `CC1=C2C[C@H]3[C@@H](CC=C4C[C@@H](O)CC[C@@]43C)[C@@H]2CC[C@]12O[C@@H]1C[C@H](C)CN[C@H]1[C@H]2C` here?
Answer: Its AC50 is 41.2 µM (active).

Question: With `O=C(N[C@H]1CN2CCC1CC2)c1cc2ccoc2cn1` as the compound, how does the outcome read?
Answer: Its outcome is “inactive”.

Question: Which outcome does the source give for `NS(=O)(=O)C(F)(F)C(F)(F)C(F)(F)C(F)(F)C(F)(F)C(F)(F)C(F)(F)C(F)(F)F` here?
Answer: The outcome was “inactive”.

Question: For `Oc1ccc(C(c2ccc(O)cc2)(C(F)(F)F)C(F)(F)F)cc1`, which outcome is on record?
Answer: The outcome was “inactive”.

Question: For `ClC(Cl)=C(c1ccc(Cl)cc1)c1ccc(Cl)cc1`, which AC50 is on record?
Answer: Its AC50 is 60.2 µM (active).

Question: With `C[C@]12CCC(=O)C=C1CC[C@@H]1[C@@H]2CC[C@@]2(C)[C@H]1CC[C@]2(C)O` as the compound, how does the outcome read?
Answer: Its outcome is “inactive”.

Question: With `CCCN(CCC)N=O` as the compound, how does the outcome read?
Answer: Its outcome is “inactive”.

Question: With `CC(C)(c1ccccc1)c1ccc(O)cc1` as the compound, how does the outcome read?
Answer: The outcome was “inactive”.

Question: Which outcome does the source give for `Cc1cc2c3c(c1)C(c1ccccc1)=N[C@@H](NC(=O)c1ccncc1)C(=O)N3CC2` here?
Answer: Its outcome is “inactive”.

Question: For `CC(C)(O)C(=O)Nc1ccc([N+](=O)[O-])c(C(F)(F)F)c1`, which AC50 is on record?
Answer: Its AC50 is 0.652 µM (active).

Question: For `CCCCCCOC(=O)c1ccccc1C(=O)OCCCCCC`, which outcome is on record?
Answer: The outcome was “inactive”.

Question: For `N#Cc1ccc(N(CC(N)=O)CC(F)(F)F)cc1C(F)(F)F`, which outcome is on record?
Answer: Its outcome is “inactive”.

Question: Which outcome does the source give for `Clc1ccc(Cl)cc1` here?
Answer: Its outcome is “inactive”.

Question: Which outcome does the source give for `Clc1ccc(C(c2ccccc2Cl)C(Cl)(Cl)Cl)cc1` (stereo unspecified) here?
Answer: The outcome was “inactive”.

Question: Which outcome does the source give for `c1cc2ccc3cccc4ccc(c1)c2c34` here?
Answer: The outcome was “inactive”.
